Laboratory results: PubChem BioAssay AID1159580 (chemical genetic matrix, 2015)
Where “and” joins values, the source holds several entries; their conditions need not be identical. Identical values can stand only once. Hit rate of the full screen: of about 5,500 compounds, about 2,000 (36%) were called active. Inconclusive results (about 18%) are left out. Cut-off read from the data, not from the text of the source: active = normalized growth mostly below about 0.91 (no sharp cut-off); inconclusive = no clear call, values can overlap the other calls; inactive = mostly above about 0.92. The list shows a part of the results.

Assay: chemical genetic growth profiling, strain panel (AID 1159580);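 note: tested at 20 µM; growth read once vehicle control cultures reached saturation at 30 °C; 1 = growth at the plate median or of vehicle wells; lower values mean less growth of the strain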
Conditions: S. cerevisiae deletion strains, growth OD

Measured: normalized growth

CC(Cc1ccc(O)c(O)c1)(NN)C(=O)O (stereo not drawn)
inactive: locus YAL021C, strain ccr4, hits give low values 1 | locus YAL026C, strain drs2, hits give low values 1 | locus YAL030W, strain snc1, hits give low values 0.997 | locus YBL061C, strain skt5, hits give low values 1.01 | locus YBR009C, strain hhf1, hits give low values 0.982 | locus YBR021W, strain FUR4, hits give low values 1.01 | locus YBR023C, strain chs3, hits give low values 0.976 | locus YBR171W, strain sec66, hits give low values 1.01 | locus YBR229C, strain ROT2, hits give low values 1 | locus YBR231C, strain swc5, hits give low values 0.997 | locus YBR279W, strain paf1, hits give low values 0.988 | locus YCL011C, strain gbp2, hits give low values 1.02 | locus YCL016C, strain dcc1, hits give low values 1.01 | locus YCL029C, strain bik1, hits give low values 1.02 | locus YCL069W, strain vba3, hits give low values 1 | locus YCR088W, strain abp1, hits give low values 1 | locus YDL005C, strain med2, hits give low values 1 | locus YDL035C, strain GPR1, hits give low values 1 | locus YDL040C, strain nat1, hits give low values 1 | locus YDL074C, strain BRE1, hits give low values 0.972 | locus YDL101C, strain DUN1, hits give low values 1.02 | locus YDL134C, strain PPH21, hits give low values 1.04 | locus YDL185W, strain tfp1, hits give low values 0.989 | locus YDL192W, strain arf1, hits give low values 1.01 | locus YDR001C, strain nth1, hits give low values 0.994 | locus YDR069C, strain doa4, hits give low values 0.99 | locus YDR101C, strain arx1, hits give low values 1 | locus YDR137W, strain rgp1, hits give low values 1.04 | locus YDR159W, strain sac3, hits give low values 1 | locus YDR162C, strain NBP2, hits give low values 1.01 | locus YDR195W, strain ref2 0.972 | locus YDR297W, strain sur2, hits give low values 1 | locus YDR318W, strain mcm21, hits give low values 1.01 | locus YDR334W, strain swr1, hits give low values 0.999 | locus YDR335W, strain msn5, hits give low values 0.982 | locus YDR388W, hits give low values 1.01 | locus YDR392W, strain spt3, hits give low values 0.985 | locus YDR502C, strain sam2, hits give low values 1.01 | locus YEL003W, strain gim4, hits give low values 0.991 | locus YEL037C, strain rad23, hits give low values 1.02 | locus YEL061C, strain CIN8 (second series), hits give low values 0.999 | locus YEL061C, strain CIN8, hits give low values 1.01 | locus YER015W, strain faa2, hits give low values 0.984 | locus YER016W, strain bim1, hits give low values 1.01 | locus YER110C, hits give low values 1.02 | locus YER111C, strain swi4, hits give low values 1.01 | locus YER155C, strain BEM2 (second series), hits give low values 1.01 | locus YER155C, strain BEM2, hits give low values 0.999 | locus YER167W, strain BCK2, hits give low values 1.01 | locus YFR010W, strain ubp6, hits give low values 0.986 | locus YGL078C, strain dbp3, hits give low values 0.979 | locus YGL086W, strain mad1, hits give low values 1.02 | locus YGL167C, strain pmr1, hits give low values 1 | locus YGL173C, strain kem1, hits give low values 1.03 | locus YGL227W, strain vid30, hits give low values 0.989 | locus YGL240W, strain doc1, hits give low values 1 | locus YGL248W, strain PDE1, hits give low values 0.991 | locus YGL253W, strain hxk2, hits give low values 0.997 | locus YGR078C, strain PAC10, hits give low values 0.966 | locus YGR135W, strain pre9, hits give low values 1.01 | locus YGR229C, strain SMI1, hits give low values 0.992 | locus YGR252W, strain gcn5, hits give low values 1.01 | locus YHR013C, strain ard1, hits give low values 1.04 | locus YHR027C, strain rpn1, hits give low values 0.995 | locus YHR030C, strain SLT2, hits give low values 0.997 and 0.958 | locus YHR079C, strain IRE1 (second series), hits give low values 1.02 | locus YHR079C, strain IRE1, hits give low values 0.961 | locus YHR094C, strain hxt1, hits give low values 1.01 | locus YHR129C, strain ARP1, hits give low values 1.01 | locus YHR142W, strain chs7, hits give low values 1.02 | locus YHR200W, strain rpn10, hits give low values 1.01 | locus YIL066C, strain RNR3, hits give low values 0.965 | locus YIL073C, strain SPO22, hits give low values 1.14 | locus YIL125W, strain kgd1, hits give low values 1 | locus YIR030C, strain dcg1, hits give low values 1.01 | locus YJL092W, strain hpr5, hits give low values 0.997 | locus YJL095W, strain BCK1 (second series), hits give low values 0.996 | locus YJL095W, strain BCK1, hits give low values 1 and 0.954 | locus YJL115W, strain asf1, hits give low values 0.983 | locus YJL129C, strain trk1, hits give low values 1.02 | locus YJL134W, strain LCB3, hits give low values 1 | locus YJL154C, strain vps35, hits give low values 1.01 | locus YJL164C, strain tpk1, hits give low values 1.01 | locus YJL166W, strain qcr8, hits give low values 1.02 | locus YJL168C, strain set2, hits give low values 1.01 | locus YJL187C, strain SWE1 (second series), hits give low values 1 | locus YJR043C, strain POL32, hits give low values 1.01 | locus YJR066W, strain TOR1, hits give low values 0.936
